A short description of assay [1]: qHTS assay to identify small molecule antagonists of the thyroid receptor (TR) signaling pathway (AID 743065). Also: nearly all actives have a fitted effect of over 55% in size. Also: potency is read from the fitted curve at half-maximal effect. The method, boiled down: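 Antagonism measured as loss of luciferase signal in GH3 cells stably carrying a TRE-luciferase reporter, co-treated with compound and T3 (1 nM final) for 23.5 h at 37 C. Viability was read in the same well by CellTiter-Fluor.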

The test system of assay [2] is thyroid hormone receptor (rat, GH3 cells). Kind of assay: qHTS assay to identify small molecule agonists of the thyroid receptor (TR) signaling pathway (AID 743066; calls by dose curve).
The target of assay [3] is Estrogen receptor (Homo sapiens) (UniProt P03372). Kind of assay: qHTS assay to identify small molecule antagonists of the estrogen receptor alpha (ER-alpha) signaling pathway (AID 743069; active = well fitted curve in the direction sought with a large enough effect in the signal ratio in the repeat runs, not every such curve was filed as active; the % refers to the signal ratio). The method, boiled down: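 Antagonist mode: compounds in DMSO were co-added with 17beta-estradiol to ER-alpha-bla HEK293 cells (2% charcoal-stripped serum) and left 18 h at 37C. Reporter inhibition was measured as FRET fluorescence after 2 h LiveBLAzer substrate at room temperature.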
Chain of Estrogen receptor (Homo sapiens) (P03372 whole entry, looked up): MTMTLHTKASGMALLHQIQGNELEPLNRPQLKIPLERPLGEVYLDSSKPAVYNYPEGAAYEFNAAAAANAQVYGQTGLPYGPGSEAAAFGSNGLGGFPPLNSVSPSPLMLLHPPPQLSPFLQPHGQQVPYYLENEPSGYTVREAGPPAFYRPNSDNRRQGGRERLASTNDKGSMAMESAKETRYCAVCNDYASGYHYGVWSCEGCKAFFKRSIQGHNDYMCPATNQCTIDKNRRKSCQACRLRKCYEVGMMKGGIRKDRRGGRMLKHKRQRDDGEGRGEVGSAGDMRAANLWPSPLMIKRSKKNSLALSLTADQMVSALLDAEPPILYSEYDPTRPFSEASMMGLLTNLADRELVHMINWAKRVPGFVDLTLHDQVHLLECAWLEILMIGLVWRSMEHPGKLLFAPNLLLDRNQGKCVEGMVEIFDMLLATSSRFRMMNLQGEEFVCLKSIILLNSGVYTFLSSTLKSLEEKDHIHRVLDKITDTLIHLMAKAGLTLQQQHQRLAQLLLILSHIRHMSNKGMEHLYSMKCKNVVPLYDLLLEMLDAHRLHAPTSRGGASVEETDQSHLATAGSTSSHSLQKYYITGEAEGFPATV

The nature of assay [4]: qHTS assay to identify small molecule antagonists of the estrogen receptor alpha (ER-alpha) signaling pathway - cell viability counter screen (AID 743074; calls by dose curve;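 also: HEK293 cells carrying ER-alpha-UAS-bla reporter stimulated with 17beta-estradiol; nearly all actives have a fitted effect of over 45% in size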).
Assay [5] deals with Estrogen receptor (Homo sapiens) (UniProt P03372). Description: qHTS assay to identify small molecule agonists of the estrogen receptor alpha (ER-alpha) signaling pathway (AID 743075; calls by dose curve;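 also: HEK293 GripTite cells with ER-alpha and UAS-driven beta-lactamase reporter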; also: potency is read from the fitted curve at half-maximal effect).
Assay [6] has the same target. Description: qHTS assay to identify small molecule agonists of the estrogen receptor alpha (ER-alpha) signaling pathway using the BG1 cell line (AID 743079). Also: nearly all actives have a fitted effect of over 20% in size. Also: potency is read from the fitted curve at half-maximal effect. The conditions noted are these: BG1Luc4E2 cells, ERE-luciferase agonist, 22 h; activation: at 70.3 µM (top of the series).
The nature of assay [7]: qHTS assay to identify small molecule antagonists of the estrogen receptor alpha (ER-alpha) signaling pathway using the BG1 cell line (AID 743080; calls by dose curve;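 also: BG1 cells stimulated with 17beta-estradiol alongside compound; nearly all actives have a fitted effect of over 25% in size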). The method in brief: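 Quantitative HTS on the Tox21 10K library: BG1 cells with endogenous ER-alpha and ERE-luciferase reporter, 17beta-estradiol stimulation, 21.5 h compound exposure, luminescence endpoint with parallel fluorescence cytotoxicity counter-read.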

A short description of assay [8]: qHTS assay to identify small molecule antagonists of the estrogen receptor alpha (ER-alpha) signaling pathway using the BG1 cell line - cell viability counter screen (AID 743081).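 Also: compound given together with 17beta-estradiol as the ER stimulus; nearly all actives have a fitted effect of over 45% in size.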
Assay [9] deals with Aromatase (Homo sapiens) (UniProt P11511). Kind of assay: qHTS assay to identify aromatase inhibitors (AID 743083). Also: nearly all actives have a fitted effect of over 55% in size.
Chain of Aromatase (Homo sapiens) (P11511 whole entry, looked up): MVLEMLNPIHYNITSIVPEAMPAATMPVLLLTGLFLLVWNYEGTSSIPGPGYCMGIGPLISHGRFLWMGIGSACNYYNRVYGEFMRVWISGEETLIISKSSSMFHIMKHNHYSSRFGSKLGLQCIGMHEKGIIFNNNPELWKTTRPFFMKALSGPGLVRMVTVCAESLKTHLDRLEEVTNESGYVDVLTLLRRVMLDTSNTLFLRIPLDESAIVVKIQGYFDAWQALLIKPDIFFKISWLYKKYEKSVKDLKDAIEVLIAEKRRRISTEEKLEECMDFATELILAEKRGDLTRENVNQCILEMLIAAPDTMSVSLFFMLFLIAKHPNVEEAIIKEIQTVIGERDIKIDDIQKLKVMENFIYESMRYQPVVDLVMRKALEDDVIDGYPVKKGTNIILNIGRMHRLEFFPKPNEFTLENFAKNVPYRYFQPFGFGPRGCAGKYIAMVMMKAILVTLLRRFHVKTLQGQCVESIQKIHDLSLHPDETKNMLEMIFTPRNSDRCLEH
Assay [10] is described as follows: qHTS assay to identify aromatase inhibitors - cell viability counter screen (AID 743084).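 Also: cells stimulated with testosterone during compound exposure; nearly all actives have a fitted effect of over 55% in size.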

Each structure is given as a SMILES string. Inconclusive results are not listed. The source made the active and inactive calls. Unless noted, calls follow the shape of the dose curve; as a rule, active = well fitted curve in the direction sought with a large enough effect in the repeat runs; inconclusive = weak or mixed curves; inactive = no such curve, though single readings can be large; an effect the other way counts as inactive or inconclusive.

As for `C[C@@H](O)[C@H]1C(=O)N2C(C(=O)O)=C([C@H]3CCCO3)S[C@H]12`, the Potency entry in [1], in [3], in [4], in [5], in assay [6] and in assay [7] was “inactive” each time. In addition, the Potency result in [8], in assay [9] and in [10] was “inactive” in each case. Also, the molecule was called inactive in assay [2].
For the molecule `c1ccc2sc(SN(C3CCCCC3)C3CCCCC3)nc2c1`, in [1], the Potency was 21.4 µM (active). Also, the call in assay [2] was inactive. In addition, the Potency result in assay [3], in [4], in assay [5], in assay [6], in assay [7] and in assay [8] was “inactive” each time. The Potency result in [9] and in assay [10] was “inactive” each time.
In the case of `NCCNCCO`, the Potency entry in assay [1], in assay [3], in assay [4], in [5], in assay [6] and in assay [7] was “inactive” throughout. For the same molecule, the Potency entry in assay [8], in assay [9] and in assay [10] was “inactive” each time. For the same molecule, the result in assay [2] was inactive.
Regarding `O=C1NC(=O)c2cc([N+](=O)[O-])ccc21`, the Potency entry in [1], in assay [3], in [4], in assay [5], in assay [6] and in assay [7] was “inactive” each time. The Potency entry in assay [8] and in [9] was “inactive” each time. Besides, in assay [2], the molecule was called inactive.
Consider `COC(=O)CCS`, for which the Potency entry in assay [1], in assay [3], in assay [4], in assay [5], in assay [6] and in assay [7] was “inactive” in each case. Moreover, the Potency entry in assay [8], in assay [9] and in [10] was “inactive” each time. Further, the molecule was called inactive in assay [2].
As to `O=c1[nH]c2ccc(Cl)cc2o1`, the Potency result in assay [1], in assay [3], in assay [4], in assay [5], in assay [6] and in assay [7] was “inactive” each time. Also, the Potency entry in assay [8], in assay [9] and in [10] was “inactive” each time. The result in assay [2] was inactive.
`N#CCc1ccc(Cl)cc1Cl`: the Potency result in assay [1], in [3], in [4], in assay [5], in assay [6] and in [7] was “inactive” each time. Moreover, the Potency result in assay [8], in assay [9] and in assay [10] was “inactive” in each case. In addition, in assay [2], the call was inactive.
For `Cc1ccc(C(C)(C)O)cc1`, the Potency result in [1], in assay [3], in assay [4], in [5], in assay [6] and in [7] was “inactive” each time. Also, the Potency entry in assay [8], in assay [9] and in assay [10] was “inactive” in each case. In addition, the molecule was classed as inactive in assay [2].
As to `COc1cc(C(=O)NCCCCCC(=O)O)cc(OC)c1OC`, the Potency result in [1], in assay [3], in [4], in assay [5], in [6] and in assay [7] was “inactive” throughout. Also, the Potency entry in assay [8], in [9] and in assay [10] was “inactive” in each case. The call in assay [2] was inactive.
For `C=C(C)C(=O)OCCCCCCCCCCCCC`, the Potency entry in assay [1], in [3], in assay [4], in [5], in assay [6] and in [7] was “inactive” each time. The Potency result in [8], in [9] and in assay [10] was “inactive” each time. Besides, the call in assay [2] was inactive.
Consider `CCC(C)(C)OC`, for which the Potency entry in assay [1], in assay [3], in [4], in assay [7], in assay [8] and in assay [9] was “inactive” each time. Also, the Potency entry in assay [10] is “inactive”. In addition, in assay [2], the result was inactive. In addition, the Potency was 54.7 µM [activator] (active) in assay [5] and 68.2 µM (active) in assay [6].
On to `C=C1c2cccc(O)c2C(O)=C2C(=O)[C@]3(O)C(O)=C(C(N)=O)C(=O)[C@@H](N(C)C)[C@@H]3[C@@H](O)[C@H]12`, for which the Potency result in [1], in assay [3], in assay [4], in assay [5], in assay [6] and in assay [7] was “inactive” each time. Also, the Potency entry in assay [8], in [9] and in assay [10] was “inactive” in each case. For the same molecule, the molecule was classed as inactive in assay [2].
As to `Cc1ccccc1S`, the Potency entry in assay [1], in assay [3], in assay [4], in assay [5], in assay [6] and in assay [7] was “inactive” in each case. The Potency entry in assay [8], in assay [9] and in [10] was “inactive” throughout. Further, in assay [2], the molecule was called inactive.
`O=C1c2ccccc2C(=O)C1(O)O`: the Potency in assay [1] is 54.8 µM (active). For the same molecule, the call in assay [2] was inactive. Besides, the Potency entry in [3], in [4], in assay [5], in assay [6], in assay [7] and in assay [8] was “inactive” throughout.
For `C=CC(C)(CCC=C(C)C)OC(=O)CC(C)C` (configuration not stated), the Potency entry in assay [1], in assay [3], in assay [4], in assay [5], in [6] and in [8] was “inactive” each time. Further, the Potency entry in assay [9] and in [10] was “inactive” each time. The outcome in assay [2] was inactive.
In the case of `Cc1ccccc1N=C(N)Nc1ccccc1C`, the Potency result in [1], in [3], in assay [4], in [5], in assay [6] and in [7] was “inactive” each time. In addition, the Potency result in assay [9] and in [10] was “inactive” throughout. In assay [2], the molecule was classed as inactive.
In the case of `CC(CN(C)C)C(C)(O)Cc1ccc(Cl)cc1` (configuration not stated), the Potency result in [1], in [3], in assay [4], in assay [5], in assay [6] and in assay [7] was “inactive” in each case. Further, the Potency entry in [9] and in [10] was “inactive” throughout. Further, the molecule was classed as inactive in assay [2].
As to `CCOc1ccccc1O[C@H](c1ccccc1)[C@H]1CNCCO1`, the Potency in [1] was 26.6 µM (active). Also, in assay [2], the molecule was classed as inactive. Further, the Potency result in assay [3], in assay [4], in assay [5], in assay [6], in assay [8] and in [9] was “inactive” in each case. Further, the Potency result in assay [10] was “inactive”.
As for `CCOC(=O)c1ccc(I)cc1`, the Potency entry in assay [1], in assay [3], in [4], in assay [5], in assay [6] and in assay [7] was “inactive” each time. Also, the Potency result in assay [8], in assay [9] and in [10] was “inactive” in each case. Moreover, in assay [2], the molecule was called inactive.
In the case of `CC[N+](CC)(CCNC(=O)C(=O)NCC[N+](CC)(CC)Cc1ccccc1Cl)Cc1ccccc1Cl`, the Potency result in assay [1], in assay [3], in assay [4], in [5], in [8] and in [9] was “inactive” throughout. In addition, in [10], the Potency entry was “inactive”. The molecule was classed as inactive in [2].
Take `CC1(C)S[C@@H]2[C@H](NC(=O)C(c3ccccc3)S(=O)(=O)O)C(=O)N2[C@H]1C(=O)O` (some centres not stated): the Potency entry in [1], in assay [3], in assay [4], in assay [5], in assay [6] and in assay [7] was “inactive” in each case. The Potency result in assay [9] and in [10] was “inactive” each time. The outcome in assay [2] was inactive.
As for `Cc1ccco1`, the Potency result in assay [1], in assay [3], in assay [4], in assay [5], in assay [6] and in assay [8] was “inactive” each time. In addition, the Potency entry in assay [9] and in assay [10] was “inactive” in each case. The molecule was called inactive in [2].
Consider `C=C1CCC2CC1C2(C)C` (configuration not stated), for which the Potency result in assay [1], in [3], in [4], in [5], in [6] and in assay [8] was “inactive” each time. Also, the Potency entry in assay [9] and in [10] was “inactive” throughout. Besides, in assay [2], the call was inactive.
Consider `N#CCCN(CCO)CCO`, for which the Potency entry in assay [1], in assay [3], in assay [4], in [5], in assay [6] and in assay [8] was “inactive” throughout. The Potency entry in assay [9] and in [10] was “inactive” in each case. Besides, the molecule was called inactive in assay [2].

(Values after PubChem BioAssay (Tox21).)
